In PubChem BioAssay AID435019 (Southern Research Specialized Biocontainment Screening …, 2010):
Screen size: about 2,300 compounds; about 1,200 (52%) were called active. How the calls were made is not given here. So high a share suggests a set chosen from earlier hits. Some of the results follow. Measured potencies and affinities stand elsewhere.

Test: mammalian cell cytotoxicity, dose response, cytotoxicity control for M. tuberculosis inhibitor project (AID 435019);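 further: lower values mean fewer viable cells so more cytotoxicity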
Settings: cytotoxicity counter-screen; series mostly up to 40 µM

Row | Compound | outcome
1 | CC(=O)CCSc1ncnc2sc(-c3ccccc3)cc12 | inactive
2 | Nn1c(SCc2ccccc2)nc2ccccc21 | inactive
3 | COC(=O)CCc1nc2c(C#N)c(-c3ccc(Cl)cc3)ccn2n1 | inactive
4 | CC(C)(C)c1ccc(OCCCC(=O)NC2=NCCS2)cc1 | inactive
5 | CCOC(=O)c1sc2nc(C)nc(SC(C)C(=O)N(C)c3ccccc3)c2c1C (stereo not given) | inactive
6 | O=C(CCCC(=O)OCC(=O)c1cccs1)Nc1ccc(Oc2ccccc2)cc1 | inactive
7 | CCc1cc2c(=O)n(C(C)C(=O)OC3CCCCC3)cnc2s1 (stereo not given) | inactive
8 | Cc1ccc(S(=O)(=O)NNC(=O)c2cc([N+](=O)[O-])c(C)c([N+](=O)[O-])c2)cc1 | inactive
9 | COc1ccc(N(CC(=O)Nc2ccccc2C(N)=O)S(=O)(=O)c2ccc(C)c([N+](=O)[O-])c2)cc1 | inactive
10 | CCc1cccc2c(=O)c(C(=O)N3CCOCC3)c[nH]c12 | inactive
11 | COc1ccc(N=Cc2ccc(CNS(=O)(=O)c3ccc(Cl)cc3)o2)cc1 | inactive
12 | CN(C)c1ccc(CNC2C3CC4CC(C3)CC2C4)cc1 (stereo not given) | inactive
13 | CCCCCCCCCCNC(=O)C(=O)Nc1ccccn1 | inactive
14 | CCOc1ccccc1NC(=O)C12CC3CC(C1)CC(c1ccc(C)cc1)(C3)C2 | inactive
15 | C[C@H](O)[C@H](O)[C@H]1CNc2nc(N)[nH]c(=O)c2N1 | inactive
16 | Cc1cc(C)cc(NC(=O)CCc2ccc(C)o2)c1 | inactive
17 | O=C(NC1CCCCC1)C1CC(=O)N(c2cccc([N+](=O)[O-])c2)C1 (stereo not given) | inactive
18 | Cc1cc(C(=O)COC(=O)C2=COCCO2)c(C)n1-c1cccc(F)c1 | inactive
19 | CC(=O)OC1=Cc2c(ccc3ccc(=O)oc23)OC1(C)C | inactive
20 | COc1ccc(NCc2nnc(SCC(=O)c3ccc(OC)cc3)o2)cc1 | inactive
21 | COc1ccc(/C(O)=C/Sc2nnc(Cc3ccccc3)o2)cc1 | inactive
22 | Nc1ccc2c(c1)nnn2-c1ccccc1 | inactive
23 | COc1cc(/C=C(\C#N)c2nc3c(s2)CC(C)CC3)ccc1O (stereo not given) | inactive
24 | CCC[C@@H]1C[C@@H](C(=O)NC(C(C)Cl)[C@H]2O[C@H](SC)[C@H](O)[C@@H](O)[C@H]2O)N(C)C1 (stereo not given in full) | inactive
25 | Nc1ccc(Oc2ccc3c(c2)OCO3)cc1 | inactive
26 | O=C1NN(c2ccc(Br)cc2)C(=O)/C1=C\c1ccc(O)cc1O | inactive
27 | C=CCOc1ccc(C2=NOC(C(=O)Nc3ccc4c(c3)OCCO4)C2)cc1 (stereo not given) | inactive
28 | COc1ccccc1NC(=O)CN1CCN(CC(=O)Nc2ccc3c(c2)OCO3)CC1 | inactive
29 | Nc1ncc2[nH]cnc2n1 | inactive
30 | C[C@]12C=CC(=O)C=C1CC[C@@H]1C2=CC[C@]2(C)[C@@H](C(=O)CN3CCN(c4cc(N5CCCC5)nc(N5CCCC5)n4)CC3)CC[C@@H]12 | inactive
